Measured values as given in PubChem BioAssay (NCATS).
Values joined by “and” are separate entries in the source; they are usually repeats but may differ in a detail not shown here. Equal entries are not always repeated. Active and inactive are the calls of the source. Unless noted, the call rests on the fitted dose curve.

Assays:
[1] = target: Bile acid receptor (Homo sapiens) (UniProt Q96RI1); experiment: qHTS assay for small molecule agonists of farnesoid X receptor signaling (AID 588527); conditions: HEK293T FXR-UAS-bla, beta-lactamase ratio, 16 h; activation: stronger effect = higher value; further: potency means the concentration at half of the fitted maximal effect;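 on activation: 0% = vehicle basal and 100% = reference agonist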
In short: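 FXR-UAS-bla HEK293T cells (10% dialyzed FBS) preincubated 5-7 h at 37 C, then compounds at up to 92 uM for 16 h at 37 C. CCF4 beta-lactamase read-out after 2 h RT. Normalized to chenodeoxycholic acid (100 uM) and DMSO; Hill fit gave EC50 and efficacy.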

[2] = target: Peroxisome proliferator-activated receptor delta (Homo sapiens) (UniProt Q03181); experiment: qHTS assay for small molecule agonists of peroxisome proliferator-activated receptor delta signaling (AID 588534);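 further: 0% = DMSO basal wells and 100% = positive control agonist at 10 µM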
Peroxisome proliferator-activated receptor delta (Homo sapiens), sequence (Q03181 whole entry, looked up): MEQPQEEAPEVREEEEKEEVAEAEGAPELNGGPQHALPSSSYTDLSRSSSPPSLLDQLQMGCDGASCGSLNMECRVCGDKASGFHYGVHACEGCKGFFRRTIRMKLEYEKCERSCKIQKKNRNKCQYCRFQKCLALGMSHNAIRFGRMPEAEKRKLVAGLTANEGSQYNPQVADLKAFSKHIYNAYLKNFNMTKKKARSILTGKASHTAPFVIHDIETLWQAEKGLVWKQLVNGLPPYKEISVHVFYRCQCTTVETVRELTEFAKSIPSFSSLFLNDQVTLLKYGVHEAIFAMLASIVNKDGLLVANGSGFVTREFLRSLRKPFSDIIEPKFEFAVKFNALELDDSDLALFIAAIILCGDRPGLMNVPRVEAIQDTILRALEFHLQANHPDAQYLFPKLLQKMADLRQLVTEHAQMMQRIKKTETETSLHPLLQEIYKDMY
In short: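 Agonist-mode beta-lactamase reporter readout (CCF4 dye, 2 h at RT) after 18 h at 37 °C exposure to a titration; Hill-equation fitting gave EC50 and maximal response.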

[3] = target: Vitamin D3 receptor (Homo sapiens) (UniProt P11473); experiment: qHTS assay for small molecule agonists of vitamin D receptor signaling (AID 588543);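 further: 0% = DMSO basal and 100% = reference agonist control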
Vitamin D3 receptor (Homo sapiens), sequence (P11473 whole entry, looked up): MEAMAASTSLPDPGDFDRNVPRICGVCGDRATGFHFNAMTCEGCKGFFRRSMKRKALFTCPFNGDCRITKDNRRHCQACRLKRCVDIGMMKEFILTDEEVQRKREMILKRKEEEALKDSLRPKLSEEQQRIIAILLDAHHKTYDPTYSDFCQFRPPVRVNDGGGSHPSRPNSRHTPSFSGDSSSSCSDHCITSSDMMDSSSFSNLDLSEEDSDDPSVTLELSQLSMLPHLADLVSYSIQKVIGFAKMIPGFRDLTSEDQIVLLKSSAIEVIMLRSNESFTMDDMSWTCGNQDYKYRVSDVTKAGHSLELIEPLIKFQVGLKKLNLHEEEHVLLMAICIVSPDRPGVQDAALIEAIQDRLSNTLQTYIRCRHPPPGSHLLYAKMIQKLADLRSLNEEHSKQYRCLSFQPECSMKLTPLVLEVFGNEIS
In short: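 Reporter cells (HEK293T, VDR-UAS-bla) were seeded in medium with 2% charcoal-stripped serum and incubated 5 h, then compounds in concentration series were added for 16 h at 37 °C. Stimulation was scaled between DMSO basal and 50 nM 1α,25-dihydroxyvitamin D3.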

[4] = target: Thyroid hormone receptor beta (Homo sapiens) (UniProt P10828); experiment: qHTS assay for small molecule agonists of thyroid hormone receptor beta signaling (AID 588545)
Thyroid hormone receptor beta (Homo sapiens), sequence (P10828 whole entry, looked up): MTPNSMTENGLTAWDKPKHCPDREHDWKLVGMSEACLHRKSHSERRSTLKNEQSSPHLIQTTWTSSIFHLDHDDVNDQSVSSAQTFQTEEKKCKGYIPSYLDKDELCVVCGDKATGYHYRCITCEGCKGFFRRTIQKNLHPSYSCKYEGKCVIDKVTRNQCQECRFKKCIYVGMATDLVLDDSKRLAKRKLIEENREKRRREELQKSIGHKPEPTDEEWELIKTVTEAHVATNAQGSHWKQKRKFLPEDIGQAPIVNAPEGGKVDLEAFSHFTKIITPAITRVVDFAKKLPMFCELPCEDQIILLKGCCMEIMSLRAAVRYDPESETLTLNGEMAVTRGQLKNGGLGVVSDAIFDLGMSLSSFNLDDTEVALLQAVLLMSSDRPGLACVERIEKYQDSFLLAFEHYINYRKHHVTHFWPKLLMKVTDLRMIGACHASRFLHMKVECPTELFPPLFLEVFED
In short: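 Agonist activity was read as beta-lactamase CCF4 fluorescence (405 ex, 460/530 em), scaled between DMSO (0%) and 10 nM T3 (100%), then Hill-fitted for EC50 and efficacy. HEK 293 TR-UAS-bla cells in 2% charcoal/dextran FBS medium were exposed 18 h at 37 C.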

[5] = target: Thyroid hormone receptor beta (Homo sapiens) (UniProt P10828); experiment: qHTS assay for small molecule antagonists of thyroid hormone receptor beta signaling (AID 588547; active means well fitted inhibition curve with a large enough effect in the signal ratio, with a control signal flat, not every such curve was filed as active; inconclusive means small, poorly fitted or top-dose-only effect, or effect the other way, or a change in a side signal; the % refers to the signal ratio;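 further: cells stimulated with 0.4 nM T3 agonist during compound exposure; on the % scale 0 is the no-effect control and ±100 the full control effect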); conditions: TR-UAS-bla HEK293, beta-lactamase ratio, antagonist mode, 18 h
In short: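 TR-UAS-bla GripTite HEK293 cells in 2% charcoal/dextran FBS medium were preincubated 4 h at 37 C, given compound (0.59 nM to 92 uM) plus 0.4 nM T3 (final) for 18 h, then CCF4 for 2 h at RT; Hill fit gave IC50.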

[6] = qHTS assay for small molecule agonists of the antioxidant response element (ARE) signaling pathway (AID 651741; active means well fitted activation curve with a large enough effect in the signal ratio; inconclusive means small, poorly fitted or top-dose-only effect, or effect the other way, or a change in a side signal; the % refers to the signal ratio; further: potency means the concentration at half of the fitted maximal effect; on activation: % of control where 0% means no effect)
In short: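 Reporter: beta-lactamase under ARE, stably in HepG2. Exposure: 16 h, 37 C, compounds delivered in DMSO by pin tool after 5 h cell preincubation. Readout: FRET substrate fluorescence after 2 h at RT.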

[7] = qHTS assay for small molecule disruptors of the mitochondrial membrane potential - 1 hr assay (AID 651754); further: nearly all actives have a fitted effect of over 35% in size; further: potency means the concentration at half of the fitted maximal effect
In short: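 Mitochondrial potential in living HepG2 cells after 1 hr compound treatment at 37C was read with Mito-MPS dye added for a further 30 min. Red aggregate and green monomer fluorescence were measured; loss of potential leaves dye as cytoplasmic monomers.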

[8] = target: Nuclear receptor subfamily 1 group I member 2 (Rattus norvegicus) (UniProt Q9R1A7); experiment: qHTS assay for small molecule activators of the rat pregnane X receptor (rPXR) signaling pathway (AID 651751; call rule not given here; further: 0% is about no effect); conditions: rPXR reporter cells, luciferase (One-Glo), 24 h
Nuclear receptor subfamily 1 group I member 2 (Rattus norvegicus), sequence (Q9R1A7 whole entry, looked up): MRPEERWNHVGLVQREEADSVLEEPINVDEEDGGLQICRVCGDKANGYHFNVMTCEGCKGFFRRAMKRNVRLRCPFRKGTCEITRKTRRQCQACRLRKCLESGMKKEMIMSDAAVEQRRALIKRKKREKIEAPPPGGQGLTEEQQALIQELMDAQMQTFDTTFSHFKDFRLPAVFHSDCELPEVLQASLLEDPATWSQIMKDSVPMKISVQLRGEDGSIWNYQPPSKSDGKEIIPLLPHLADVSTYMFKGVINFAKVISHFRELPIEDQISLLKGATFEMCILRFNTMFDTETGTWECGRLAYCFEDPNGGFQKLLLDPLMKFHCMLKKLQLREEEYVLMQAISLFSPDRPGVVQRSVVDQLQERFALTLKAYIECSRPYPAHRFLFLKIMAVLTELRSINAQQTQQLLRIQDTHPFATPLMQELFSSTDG

[9] = qHTS assay for small molecule activators of the human pregnane X receptor (PXR) signaling pathway (AID 720659; call rule not given here; further: 0% is about no effect)
[10] = target: Glucocorticoid receptor (Homo sapiens) (UniProt P04150); experiment: qHTS assay for small molecule agonists of glucocorticoid receptor signaling (AID 588532; active means well fitted curve in the direction sought with a large enough effect in the signal ratio, with a control signal flat; inconclusive means small, poorly fitted or top-dose-only effect, or a change in a side signal; inactive means no such curve, though single readings can be large or run the other way; the % refers to the signal ratio; further: potency means the concentration at half of the fitted maximal effect;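 on activation: 100% = dexamethasone at 0.1 µM and 0% = DMSO only wells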); conditions: HeLa MMTV-bla, beta-lactamase ratio, agonist, 18 h; activation: stronger effect = higher value, percent of dexamethasone control, DMSO zero
Glucocorticoid receptor (Homo sapiens), sequence (P04150 whole entry, looked up): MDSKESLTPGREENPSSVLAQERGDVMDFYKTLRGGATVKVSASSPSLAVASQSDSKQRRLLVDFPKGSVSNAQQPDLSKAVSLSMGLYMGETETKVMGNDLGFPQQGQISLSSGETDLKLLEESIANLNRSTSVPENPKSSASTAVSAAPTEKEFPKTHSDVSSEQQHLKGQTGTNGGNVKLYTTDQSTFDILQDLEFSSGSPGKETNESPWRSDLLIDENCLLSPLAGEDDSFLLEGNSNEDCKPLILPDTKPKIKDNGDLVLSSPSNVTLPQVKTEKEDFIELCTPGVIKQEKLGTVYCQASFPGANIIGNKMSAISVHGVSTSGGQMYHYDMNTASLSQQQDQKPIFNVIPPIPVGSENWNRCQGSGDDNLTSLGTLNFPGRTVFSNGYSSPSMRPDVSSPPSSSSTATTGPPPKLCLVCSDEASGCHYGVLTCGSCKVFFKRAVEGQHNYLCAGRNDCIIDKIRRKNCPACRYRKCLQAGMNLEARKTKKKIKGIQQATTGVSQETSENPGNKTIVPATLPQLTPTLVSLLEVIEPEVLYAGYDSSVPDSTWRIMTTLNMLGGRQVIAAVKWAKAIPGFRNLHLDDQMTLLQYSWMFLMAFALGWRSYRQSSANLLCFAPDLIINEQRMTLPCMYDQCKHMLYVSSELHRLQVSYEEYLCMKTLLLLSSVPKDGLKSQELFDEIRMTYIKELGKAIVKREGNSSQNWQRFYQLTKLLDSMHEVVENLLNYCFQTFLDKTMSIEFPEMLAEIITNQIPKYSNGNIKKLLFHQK
In short: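 MMTV-bla HeLa, beta-lactamase reporter; medium with 1% charcoal/dextran-stripped FBS; cpds up to 92 uM, 18 h, 37 C; CCF4 readout 460/530 nm; Hill fit → EC50, efficacy vs 0.1 uM dexamethasone = 100%.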

[11] = target: Glucocorticoid receptor (Homo sapiens) (UniProt P04150); experiment: qHTS assay for small molecule antagonists of glucocorticoid receptor signaling (AID 588533; active means well fitted inhibition curve with a large enough effect in the signal ratio, with a control signal flat, not every such curve was filed as active; inconclusive means small, poorly fitted or top-dose-only effect, or effect the other way, or a change in a side signal; the % refers to the signal ratio;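 further: cells stimulated with 2 nM dexamethasone as agonist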; further: potency means the concentration at half of the fitted maximal effect)
In short: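 Antagonist-mode qHTS: compound titrations added to GRE-bla HeLa cells, then dexamethasone 2 nM final; 18 h, 37 C. CCF4 FRET fluorescence normalized to dexamethasone and DMSO; IC50 from Hill fit.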

[12] = Cellular Toxicity (caspase-3) Jurkat (AID 655; active means well fitted curve in the direction sought with a large enough effect; inconclusive means small, poorly fitted or top-dose-only effect, or another doubt; inactive means no such curve, though single readings can be large; an effect the other way counts as inactive or inconclusive;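 further: cells exposed to compound for 16 h at 37 °C before reading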; further: potency means the concentration at half of the fitted maximal effect); conditions: Jurkat caspase-3 activation, luminescence; caspase-3 activation: at 92.2 µM (top of the series), DMSO = 0%, tamoxifen = 100%
In short: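 5000 Jurkat cells/well; compound 16 hr, 37 °C; Caspase-Glo 3/7 added, 20 min RT; luminescence read. Norm: DMSO = 0%, tamoxifen 100 uM = 100%. AC50, Hill model.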

[13] = Cell Viability - LYMP2-026 (AID 989; active means well fitted curve in the direction sought with a large enough effect; inconclusive means small, poorly fitted or top-dose-only effect, or another doubt; inactive means no such curve, though single readings can be large; an effect the other way counts as inactive or inconclusive; further: nearly all actives have a fitted effect of over 50% in size; further: potency means the concentration at half of the fitted maximal effect)
In short: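 Cytotoxicity read as ATP-dependent luminescence (CellTiter-Glo, 30 min room temperature) after 24 h compound treatment at 37 C. LYMP2-026 lymphoblastoid line seeded at 2500 cells/well; AC50 derived by standard Hill equation.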

[14] = target: Estrogen receptor (Homo sapiens) (UniProt P03372); experiment: qHTS assay for small molecule antagonists of estrogen receptor alpha signaling (AID 588513; active means well fitted curve in the direction sought with a large enough effect in the signal ratio, with a control signal flat, not every such curve was filed as active; inconclusive means small, poorly fitted or top-dose-only effect, or effect the other way, or a change in a side signal; inactive means no such curve, though single readings can be large or run the other way; the % refers to the signal ratio; further: potency means the concentration at half of the fitted maximal effect)
Estrogen receptor (Homo sapiens), sequence (P03372 whole entry, looked up): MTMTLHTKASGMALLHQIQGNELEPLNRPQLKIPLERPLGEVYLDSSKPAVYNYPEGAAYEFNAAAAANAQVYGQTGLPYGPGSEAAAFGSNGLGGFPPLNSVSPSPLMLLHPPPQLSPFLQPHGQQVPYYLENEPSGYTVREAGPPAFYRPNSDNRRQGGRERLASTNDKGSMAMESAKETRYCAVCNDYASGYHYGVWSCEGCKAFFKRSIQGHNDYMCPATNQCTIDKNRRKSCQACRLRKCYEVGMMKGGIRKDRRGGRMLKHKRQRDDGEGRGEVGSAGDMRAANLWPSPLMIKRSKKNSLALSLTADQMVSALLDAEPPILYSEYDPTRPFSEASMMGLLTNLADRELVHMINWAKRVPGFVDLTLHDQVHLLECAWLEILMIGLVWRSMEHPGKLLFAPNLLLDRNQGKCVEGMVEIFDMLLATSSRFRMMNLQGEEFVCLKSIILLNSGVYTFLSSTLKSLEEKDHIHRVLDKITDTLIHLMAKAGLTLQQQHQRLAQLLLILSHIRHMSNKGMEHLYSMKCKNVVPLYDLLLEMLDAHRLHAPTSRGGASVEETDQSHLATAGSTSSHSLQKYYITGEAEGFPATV
In short: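 Fluorescence from CCF4 substrate after 2 h at room temperature gave reporter activity; cells had been exposed to compound and 0.5nM 17-beta-estradiol for 18 h at 37 C. Hill-equation fitting yielded IC50 and maximal response.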

[15] = qHTS assay for small molecule antagonists of retinoid X receptor alpha signaling (AID 588546; active means well fitted inhibition curve with a large enough effect in the signal ratio, with a control signal flat, not every such curve was filed as active; inconclusive means small, poorly fitted or top-dose-only effect, or effect the other way, or a change in a side signal; inactive means no such curve, though single readings can be large or run the other way; the % refers to the signal ratio;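 further: cells stimulated with 9-cis-retinoic acid as agonist; on the % scale 0 is the no-effect control and ±100 the full control effect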); conditions: HEK293T RXRa-UAS-bla, beta-lactamase ratio, antagonist mode; measured here: W530 green channel, cytotoxicity proxy
In short: (§1)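 Beta-lactamase reporter inhibition, read as CCF4 fluorescence ratio (ex 405, em 460/530 nm) after 2 h at RT. HEK293T UAS-bla cells, 2500/well, were stimulated with 9-cis-RA at 500 or 100 nM final alongside test compound for 18 h at 37 C.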

[16] = target: Retinoic acid receptor RXR-alpha (Homo sapiens) (UniProt P19793); experiment: as above; conditions: HEK293T RXRa-UAS-bla, beta-lactamase ratio, antagonist mode
Retinoic acid receptor RXR-alpha (Homo sapiens), sequence (P19793 whole entry, looked up): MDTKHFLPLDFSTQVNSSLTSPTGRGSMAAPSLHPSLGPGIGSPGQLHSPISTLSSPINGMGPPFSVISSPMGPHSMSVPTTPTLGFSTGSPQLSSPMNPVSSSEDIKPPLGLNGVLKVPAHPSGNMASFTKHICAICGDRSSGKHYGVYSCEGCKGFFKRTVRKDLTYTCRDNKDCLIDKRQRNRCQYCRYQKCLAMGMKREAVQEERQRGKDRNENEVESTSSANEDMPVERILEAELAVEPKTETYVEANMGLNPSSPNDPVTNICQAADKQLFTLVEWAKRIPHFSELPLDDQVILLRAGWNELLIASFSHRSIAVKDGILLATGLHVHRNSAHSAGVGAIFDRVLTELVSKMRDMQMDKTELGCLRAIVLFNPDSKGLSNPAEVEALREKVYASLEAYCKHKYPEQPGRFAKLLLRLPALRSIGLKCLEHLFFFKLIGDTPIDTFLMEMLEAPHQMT
In short: as §1

[17] = target: Muscarinic acetylcholine receptor M1 (Rattus norvegicus) (UniProt P08482); experiment: qHTS Assay for Antagonists of Acetylcholine Muscarinic M1 Receptor: Kinetic Measurement of Intracellular Calcium Response (AID 943; active means well fitted curve in the direction sought with a large enough effect; inconclusive means small, poorly fitted or top-dose-only effect, or another doubt; inactive means no such curve, though single readings can be large; an effect the other way counts as inactive or inconclusive; further: nearly all actives have a fitted effect of over 75% in size; further: potency means the concentration at half of the fitted maximal effect)
Muscarinic acetylcholine receptor M1 (Rattus norvegicus), sequence (P08482 whole entry, looked up): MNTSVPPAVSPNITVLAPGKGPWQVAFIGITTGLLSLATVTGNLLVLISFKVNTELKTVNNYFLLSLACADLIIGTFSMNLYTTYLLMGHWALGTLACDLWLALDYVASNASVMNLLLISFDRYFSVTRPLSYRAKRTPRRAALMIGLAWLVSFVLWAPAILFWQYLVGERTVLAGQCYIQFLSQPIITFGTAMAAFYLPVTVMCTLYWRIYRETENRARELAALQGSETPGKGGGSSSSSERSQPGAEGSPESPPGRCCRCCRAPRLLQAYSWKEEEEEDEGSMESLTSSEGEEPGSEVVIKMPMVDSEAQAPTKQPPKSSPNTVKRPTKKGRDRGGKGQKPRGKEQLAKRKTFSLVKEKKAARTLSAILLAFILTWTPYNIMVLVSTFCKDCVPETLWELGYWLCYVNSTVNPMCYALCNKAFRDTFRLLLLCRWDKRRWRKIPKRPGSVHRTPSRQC
In short: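 Antagonism measured as reduction of carbachol-evoked (EC80, 100 nM final) calcium flux in rat M1-CHO cells after 10 min compound exposure. Fluo-4 signal read kinetically; ratio of maximal to basal fluorescence.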

[18] = target: Pyruvate kinase PKM (Homo sapiens) (UniProt P14618); experiment: qHTS Assay for Activators of Human Muscle Pyruvate Kinase (AID 954; active means well fitted curve in the direction sought with a large enough effect, not every such curve was filed as active; inconclusive means small, poorly fitted or top-dose-only effect, or effect the other way, or another doubt; inactive means no such curve, though single readings can be large or run the other way;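 further: 0% = uninhibited enzyme and -100% = no enzyme or full thiadiazolimine inhibition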)
Pyruvate kinase PKM (Homo sapiens), sequence (P14618 whole entry, looked up): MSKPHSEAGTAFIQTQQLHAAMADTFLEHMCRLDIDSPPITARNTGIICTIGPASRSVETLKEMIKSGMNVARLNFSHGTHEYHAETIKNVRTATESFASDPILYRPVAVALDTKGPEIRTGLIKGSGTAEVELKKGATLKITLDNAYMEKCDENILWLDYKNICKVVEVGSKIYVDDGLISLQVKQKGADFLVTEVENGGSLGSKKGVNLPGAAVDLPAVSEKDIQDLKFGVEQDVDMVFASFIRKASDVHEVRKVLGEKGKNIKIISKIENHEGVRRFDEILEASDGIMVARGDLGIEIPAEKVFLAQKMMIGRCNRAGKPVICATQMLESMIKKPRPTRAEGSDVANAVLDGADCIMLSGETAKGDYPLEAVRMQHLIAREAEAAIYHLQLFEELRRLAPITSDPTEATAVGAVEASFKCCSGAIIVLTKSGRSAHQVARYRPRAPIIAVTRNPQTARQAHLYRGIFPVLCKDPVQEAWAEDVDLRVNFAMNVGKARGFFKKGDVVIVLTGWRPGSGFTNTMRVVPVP
In short: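 Compound pinned into substrate mix (0.5 mM PEP, 0.1 mM ADP), then 0.1 nM PKM2 added; 1 h, RT. Stop/detection luciferase reagent added, luminescence read. Normalized to no-inhibition and no-enzyme or reference-inhibitor controls.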

[19] = target: Alpha-galactosidase (Coffea arabica) (UniProt Q42656); experiment: Counterscreen for Glucocerebrosidase Inhibitors: qHTS Assay for Coffee Bean alpha-Galactosidase at pH 4.5 (AID 957; active means well fitted curve in the direction sought with a large enough effect; inconclusive means small, poorly fitted or top-dose-only effect, or another doubt; inactive means no such curve, though single readings can be large; an effect the other way counts as inactive or inconclusive;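 further: plate controls were enzyme alone for no effect and no enzyme for full effect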)
Alpha-galactosidase (Coffea arabica), sequence (Q42656 whole entry, looked up): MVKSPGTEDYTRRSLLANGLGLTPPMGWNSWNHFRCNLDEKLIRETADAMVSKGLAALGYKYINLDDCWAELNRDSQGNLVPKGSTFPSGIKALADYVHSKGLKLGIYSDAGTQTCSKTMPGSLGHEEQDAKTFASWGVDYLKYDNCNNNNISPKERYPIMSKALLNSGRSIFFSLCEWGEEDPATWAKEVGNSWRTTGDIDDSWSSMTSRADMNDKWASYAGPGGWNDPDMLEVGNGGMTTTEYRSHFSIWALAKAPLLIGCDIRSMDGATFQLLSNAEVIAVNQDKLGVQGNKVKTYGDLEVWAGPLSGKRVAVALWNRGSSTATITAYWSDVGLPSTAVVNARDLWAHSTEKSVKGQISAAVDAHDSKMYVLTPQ
In short: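 Fluorogenic qHTS at pH 4.5 (citrate buffer with Tween-20): 2 nM enzyme, 80 uM 4-MU-alpha-galactoside substrate, compound titrated 0.7 nM to 77 uM, 20 min room temperature. Glycine/NaOH stop; 4-MU read Ex 365/Em 440; Hill-equation AC50 against no-enzyme and enzyme controls.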

[20] = target: Alpha-galactosidase (Coffea arabica) (UniProt Q42656); experiment: Counterscreen for Glucocerebrosidase Inhibitors: qHTS Assay for Coffee Bean alpha-Galactosidase at pH 5.9 (AID 998; active means well fitted curve in the direction sought with a large enough effect; inconclusive means small, poorly fitted or top-dose-only effect, or another doubt; inactive means no such curve, though single readings can be large; an effect the other way counts as inactive or inconclusive;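 further: plate controls were uninhibited enzyme for no effect and no-enzyme basal signal for full effect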)
In short: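 In 50 mM citric acid pH 5.9 with 0.005% Tween-20, coffee bean enzyme hydrolyses 80 uM 4-MU alpha-D-galactopyranoside over 20 min at RT. Activity is normalized to controls; AC50 comes from Hill-modelled concentration-response data.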

C(=NC1CCCCC1)=NC1CCCCC1
inactive: activation [1] 1.63% | outcome [2] | outcome [3] | Potency [4] | activity change % (negative = inhibition) [5] -20.1% and -3.06% | Potency [7] | max response [8] 0.443% and 0.275% | outcome [9]
active: Potency [6] 24.3 µM

O=C1C2(Cl)C3(Cl)C4(Cl)C(Cl)(Cl)C5(Cl)C3(Cl)C1(Cl)C5(Cl)C24Cl (stereo unspecified)
active: Potency [11] 39.8 µM | Potency [6] 66.8 µM | Potency [7] 3.35 µM and 10.6 µM
inactive: activation [1] 1.21% and 8.36% | activation [10] -3.98% and -15.4% | outcome [2] | outcome [3]

FC(F)(F)c1ccc(Cl)cc1
-9.15%: max response [15]
inactive: caspase-3 activation [12] 2.36% | Potency [13] | Potency [14] | activation [1] 3.21% and 2.89% | activation [10] 4.86% | Potency [11] | outcome [2] | outcome [3] | Potency [4] | max response [16] -8.02% | activity change % (negative = inhibition) [5] 6.64% | Potency [6] | Potency [7] | max response [8] -0.484% and -1.67% | outcome [9]

Oc1c(Br)c(Br)c(Br)c(Br)c1Br
inactive: Potency [13] | activation [10] 3.02% | outcome [2] | outcome [3] | outcome [9]
active: Potency [12] 31.6 µM | Potency [14] 39.8 µM [inconclusive] | Potency [11] 39.8 µM | Potency [7] 33.5 µM

O=[N+]([O-])C(Br)Br
-6.12%: max response [15]
inactive: activation [10] -5.74% | outcome [2] | outcome [3] | Potency [4] | max response [16] 3.78% | activity change % (negative = inhibition) [5] 4.06% | Potency [7] | max response [8] 1.81% | outcome [9]
active: Potency [13] 20 µM | Potency [6] 47.3 µM

CN[C@@H](C)[C@@H](O)c1ccccc1
inactive: Potency [17] | outcome [18]

[Cd+2].[Cl-].[Cl-]
active: Potency [14] 44.7 µM [inconclusive]
inactive: caspase-3 activation [12] -2.73% | outcome [3] | Potency [4]

ClC1=C(Cl)C2(Cl)C3C(Cl)C(Cl)CC3C1(Cl)C2(Cl)Cl (stereo unspecified)
inactive: activation [10] 17.3% | outcome [2] | outcome [3]
active: caspase-3 activation [12] 81.5% | Potency [6] 66.8 µM

CC(=O)[O-].CC(=O)[O-].O.O.[Cd+2]
inactive: caspase-3 activation [12] 4.84% | Potency [4] | Potency [7]

c1ccc2cc3c(cc2c1)-c1cccc2cccc-3c12
inactive: caspase-3 activation [12] -1.28% | Potency [13] | Potency [14] | Potency [7] | max response [8] 5.83% and 4.65%
active: Potency [1] 3.16 µM | Potency [10] 15.8 µM | Potency [6] 1.88 µM and 1.93 µM

N#CSCSC#N
active: caspase-3 activation [12] -5.48% | Potency [13] 7.94 µM
inactive: activation [1] 17.3% | activation [10] 0.19% | Potency [7]

Clc1ccc(C(c2ccc(Cl)cc2)C(Cl)Cl)cc1
inactive: caspase-3 activation [12] 22.6% | Potency [13] | activation [1] 3.84% | activation [10] -2.1% | outcome [2] | outcome [3] | Potency [4] | activity change % (negative = inhibition) [5] -7.83% and -28.4%
active: Potency [14] 39.8 µM [inconclusive] | Potency [6] 66.8 µM and 61.1 µM | Potency [7] 59.6 µM

O=[N+]([O-])c1cc(C(F)(F)F)cc([N+](=O)[O-])c1Cl
inactive: Potency [14] | activation [1] -1.74% | activation [10] -2.51% | Potency [11] | outcome [2] | outcome [3] | max response [16] 20% | activity change % (negative = inhibition) [5] -4.32% | Potency [6] | Potency [7] | max response [8] -2.25% | outcome [9]
active: Potency [13] 31.6 µM
0.867%: max response [15]

C#CCO
-7.57%: max response [15]
inactive: caspase-3 activation [12] -1.9% | Potency [13] | Potency [14] | activation [10] 0.566% | Potency [11] | outcome [2] | outcome [3] | Potency [4] | max response [16] 24.4% | activity change % (negative = inhibition) [5] -4.81% | max response [8] 1.29% | outcome [9]

C[C@@H]1CC[C@@]2(OC1)O[C@H]1[C@@H](O)[C@H]3[C@@H]4CC[C@H]5C[C@@H](O[C@@H]6O[C@H](CO)[C@H](O[C@@H]7O[C@H](CO)[C@@H](O)[C@H](O[C@@H]8OC[C@@H](O)[C@H](O)[C@H]8O)[C@H]7O[C@@H]7O[C@H](CO)[C@@H](O)[C@H](O[C@@H]8O[C@H](CO)[C@@H](O)[C@H](O)[C@H]8O)[C@H]7O)[C@H](O)[C@H]6O)[C@H](O)C[C@]5(C)[C@H]4CC[C@]3(C)[C@H]1[C@@H]2C
inactive: outcome [9]
active: Potency [13] 15.8 µM | Potency [14] 8.91 µM [inconclusive] | Potency [7] 26.6 µM

CCCCCCCCCCCCCC(=O)O[C@H]1[C@@H](C)[C@@]2(O)[C@@H](C=C(CO)C[C@]3(O)C(=O)C(C)=C[C@@H]23)C2C(C)(C)[C@]21OC(C)=O (stereo partly specified)
inactive: outcome [18] | outcome [19] | outcome [20]
active: Potency [17] 0.02 µM

COC[C@H]1OC(=O)c2coc3c2[C@@]1(C)C1=C(C3=O)[C@H]2CCC(=O)[C@@]2(C)C[C@H]1OC(C)=O
inactive: Potency [17] | outcome [18] | outcome [19] | outcome [20]

C[C@@H]1O[C@@H](O[C@H]2C[C@@H](O)[C@]3(CO)[C@@H]4[C@@H](O)C[C@]5(C)[C@H]([C@@H]6COC(=O)C6)CC[C@@]5(O)[C@H]4CC[C@@]3(O)C2)[C@H](O)[C@H](O)[C@@H]1O
inactive: outcome [18] | outcome [19] | outcome [20]

Oc1cc2c(cc1O)[C@H]1c3ccccc3CN[C@@H]1CC2
inactive: Potency [17] | outcome [19] | outcome [20]
